M18AAP inhibitor = blocks P. falciparum M18 aspartyl aminopeptidase; recombinant PfM18AAP, H-Glu-NHMec fluorogenic cleavage; inhibition, % at 7.35 µM; hit rate 1.2% among 290,000; AID 1822;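 active = inhibition above the campaign mean inhibition over all tested compounds plus 3 SD, cut at about 28% in these data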
Cardio protect = protects H9c2 cardiomyocytes from peroxide injury; H2O2 injury protection, ATPLite, 2 h; protection from H2O2 cell death, % at 20 µM; hit rate 0.63% among 360,000; AID 588492;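 active = compounds giving at least 50% protection of heart cells from peroxide-induced death in the single-dose screen, raw or plate-pattern-corrected value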
ALR inh = human ALR oxidase inhibition via reduced H2O2; P55789; purified ALR, DTT oxidation, H2O2 HRP-luminol luminescence; inhibition, % (concentration not given with the values); hit rate 3.8% among 290,000;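 active = mean replicate inhibition above about 79%, with every replicate also reaching it, limit read from the data; inconclusive = only one of the two criteria met; inactive = mean below limit and not every replicate reaching it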
Target sequence (P55789 whole entry, looked up): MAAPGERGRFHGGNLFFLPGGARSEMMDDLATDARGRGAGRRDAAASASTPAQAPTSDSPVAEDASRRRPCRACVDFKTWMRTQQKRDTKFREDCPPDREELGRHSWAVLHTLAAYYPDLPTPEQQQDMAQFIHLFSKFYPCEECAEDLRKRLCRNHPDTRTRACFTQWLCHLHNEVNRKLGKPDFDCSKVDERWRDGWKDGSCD
PHOSPHO1 inh = blocks human PHOSPHO1 phosphatase activity. Q8TCT1. recombinant PHOSPHO1, absorbance phosphatase assay. inhibition, % at 13.3 µM. hit rate 1.1% among 290,000; in the data active = inhibition above about 60%
Target sequence (Q8TCT1 whole entry, looked up): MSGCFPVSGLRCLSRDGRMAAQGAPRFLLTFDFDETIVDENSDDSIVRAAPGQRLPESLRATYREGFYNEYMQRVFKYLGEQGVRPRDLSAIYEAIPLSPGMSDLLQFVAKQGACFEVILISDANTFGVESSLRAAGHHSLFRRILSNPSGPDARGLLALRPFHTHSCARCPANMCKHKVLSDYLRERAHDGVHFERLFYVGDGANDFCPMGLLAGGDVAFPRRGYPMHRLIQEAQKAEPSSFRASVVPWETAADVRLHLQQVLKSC
PfG6PD inh = PfG6PD (Plasmodium falciparum) enzyme inhibition. PfGluPho enzyme, NADPH resazurin-diaphorase fluorescence. inhibition, % at 20 µM. AID 504690. hit rate 0.78% among 350,000;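 active = inhibition reaching at least a set limit at 20 µM in the primary screen, cut at about 59% in these data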
Numbers stand for hits; 0 = inactive; ? = inconclusive; - = no result shown. A selection: hits, their analogues and other compounds. The true share with any hit is near 5.6%.

SMILES | M18AAP inhibitor | Cardio protect | ALR inh | PHOSPHO1 inh | PfG6PD inh
O=c1c2ccccc2oc2c1oc1ccccc12 | - | 0 | - | - | 0
CC(=O)Nc1ccc(Nc2nc(-c3ccccc3)nc3ccccc23)cc1 | 0 | 0 | 98.9 | 0 | 0
Cc1ccc(C(=O)c2c(NC(=O)c3cccnc3)sc3c2CCCC3)cc1 | 0 | 0 | 95 | 0 | 0
O=C(NCCc1c[nH]c2ccccc12)OCCCCOC(=O)NCCc1c[nH]c2ccccc12 | - | 0 | 0 | - | 0
COCCN1C(=O)C(C(=O)OC)CC2=C1CC(C)(C)CC2=O (stereo unspecified) | - | 0 | - | - | 0
NC(=O)NC(=O)COC(=O)CC12CC3CC(CC(C3)C1)C2 | 0 | 0 | 0 | 0 | 0
Cc1cc(C)c(C(O)c2ncc(-c3cccc(F)c3)[nH]2)c(C)c1 (stereo unspecified) | - | 0 | - | - | -
Cc1ccc(C(=O)OCC(=O)Nc2cccc(S(=O)(=O)N3CCCCC3)c2)s1 | - | 0 | - | - | 0
Clc1ccc(-c2cn3nc4c(nc3n2)CCCC4)cc1 | 0 | 0 | 0 | 88 | 0
O=C(Nc1cccc(F)c1)c1cc(S(=O)(=O)N2CCC3(CC2)OCCO3)ccc1F | 0 | - | 0 | 0 | -
Fc1ccc(N=Cc2ccc[nH]2)cc1 | 0 | 0 | 0 | 0 | 0
Nc1cccc(C(=O)Nc2ccco2)c1 | 0 | 0 | 98 | 0 | 0
COc1ccc(/C=c2\s/c(=C\C(=O)C(C)(C)C)[nH]c2=O)cc1O | 0 | 0 | 89 | 0 | 0
O=C1Nc2ccccc2/C1=N/N=C/c1cccc(O)c1 | 0 | 0 | - | 0 | 0
Cn1c(=O)c2[nH]c(SCc3cccnc3)nc2n(C)c1=S | - | 0 | - | - | 0
O=C(COC(=O)Cn1nnc(-c2ccccc2)n1)Nc1cc(F)ccc1F | - | 0 | 0 | - | 0
Cc1ccc(N2CC(C(=O)OCC(=O)NNC(=O)c3ccccc3)CC2=O)cc1 (stereo unspecified) | - | 0 | 0 | - | 0
O=C(O)CCc1ccc(-c2ccccc2)n1NC(=O)c1sc2ccccc2c1Cl | 0 | 0 | 98 | 0 | 0
O=c1c2ccccc2nc2c3ccccc3c(NCCO)nn12 | 0 | 58 | 0 | 0 | 0
CCSC1=NC2(CCCCC2)Nc2sc3c(c21)CCCC3 | 0 | 0 | 0 | 95.3 | 0
Nc1c(C(=O)NC2CC2)sc2nc3c(c(-c4ccco4)c12)CC/C3=C/c1ccco1 | 0 | 0 | 0 | 81 | 0
CCC(C)Sc1ccc([C@H]2N[C@@](Cc3ccccc3)(C(=O)OC)[C@H]3C(=O)N(CC)C(=O)[C@@H]23)cc1OC (stereo partly specified) | - | 0 | 0 | - | 0
O=C(NCc1n[nH]c(=S)n1-c1cccc(Cl)c1)c1ccc(S(=O)(=O)N2CCCCC2)cc1 | 0 | 0 | 0 | 0 | 0
CC1CCCCC1NC(=O)c1cc(S(=O)(=O)N2CCCCC2)ccc1N1CCOCC1 (stereo unspecified) | - | 0 | 0 | - | 0
N#Cc1c(-c2ccccc2)nc(SCc2nc(N)nc(N3CCCCC3)n2)[nH]c1=O | 0 | 0 | 97.3 | 0 | 0
SMILES | M18AAP inhibitor | Cardio protect | ALR inh | PHOSPHO1 inh | PfG6PD inh
COc1ccccc1C(=O)Nc1ccc2ccccc2c1 | - | 0 | 0 | - | 0
COC(=O)c1ccc(CN2C(=O)c3ccccc3S2(=O)=O)cc1 | 0 | 0 | 0 | 0 | 0
COc1ccc(CCNC(=O)c2ccc3c(c2)NC(=O)C(CSCc2cc(C)ccc2C)N3)cc1OC (stereo unspecified) | 0 | - | 99 | 0 | -
S=c1[nH]nc(Cc2ccccc2)n1-c1ccccc1 | 0 | 0 | 87 | 0 | 0
Cc1cc(/C=N/NC(N)=S)c(C)n1-c1ccc(Br)cc1 | 0 | 0 | 0 | 0 | 0
Cc1ccc(CN2C(=O)CCC2C(=O)N2CCN(c3ccc(F)cc3)CC2)cc1 (stereo unspecified) | 0 | 0 | 91.1 | 0 | 0
COc1cc(/C(C)=N/NC(=O)Cc2c(C)[nH][nH]c2=O)ccc1O | 0 | 0 | 99 | 0 | 0
O=C(Nc1nncs1)c1ccc2c(c1)OCO2 | 29 | 0 | 0 | 0 | 0
CCn1c(-c2cc(Br)cc(OC)c2O)nc2cc(S(=O)(=O)N(C)C)ccc21 | 0 | 0 | 91 | 0 | 0
CCCc1cc(=O)oc2cc(C)cc(OC(C)C(=O)NCc3ccccn3)c12 (stereo unspecified) | 0 | 0 | 0 | 0 | 0
Cc1occc1C(=O)NCCc1ccc(Cl)cc1 | 0 | 0 | 96 | 0 | 0
CC(C)OC(=O)CSc1nc(Cc2ccccc2)nc2ccccc12 | 0 | 0 | 86.2 | 0 | 0
COc1ccccc1N(CC(=O)Nc1ccc2c(c1)OCO2)S(=O)(=O)c1ccccc1 | 0 | 0 | 0 | 92.3 | 0
Cc1ccc(/C=N/Nc2ncnc3nc[nH]c23)cc1 | 0 | 0 | 0 | 0 | 0
O=C(Cn1[nH]c(=O)c2ccccc2c1=O)OCC(=O)N1CCCc2ccccc21 | 0 | 85.6 | 0 | 0 | 0
COc1cc(C(=S)N2CCC(C)CC2)ccc1O | 0 | 0 | 90 | 66 | 0
CC(=O)Nc1nnc(SCC(=O)NCC2CCCO2)s1 (stereo unspecified) | - | 0 | 0 | 86.5 | 0
CC1(O)CC2CC1C(C(=O)O)C2C(=O)O (stereo unspecified) | - | 0 | - | - | 0
CCOC(=O)N1CCN(C(=O)CCC(=O)c2ccc(OCC)cc2)CC1 | 0 | 0 | 0 | 0 | 0
Cc1cc(=O)[nH]c(N/N=C/c2c[nH]c3ccccc23)n1 | 0 | 0 | 92.1 | 0 | 0
COc1cc(/C=N/NC(=S)Nc2cccc(Cl)c2C)ccc1OCC(=O)N1CC(C)OC(C)C1 (stereo unspecified) | 0 | 55.2 | 0 | 0 | 0
CC(NS(C)(=O)=O)C(c1cccs1)N1CCN(c2ccc(F)cc2)CC1 (stereo unspecified) | 0 | 0 | 98.2 | 0 | 0
CC(=O)Nc1ccc(N=Cc2c(O)c(C(=O)Nc3ccccc3)cc3ccccc23)cc1 | 0 | - | 0 | 0 | 0
O=C(/C=C/c1ccc(Cl)c([N+](=O)[O-])c1)Nc1cccc(NC(=O)c2ccco2)c1 | 0 | 88 | 0 | 0 | 0
O=C(N/N=C\c1cc([N+](=O)[O-])ccc1N1CCOCC1)c1ccccn1 | 0 | 0 | - | 0 | 0
SMILES | M18AAP inhibitor | Cardio protect | ALR inh | PHOSPHO1 inh | PfG6PD inh
CCOc1ccc(NS(=O)(=O)c2ccc(C(=O)N3CCC3)cc2)cc1 | 0 | 0 | - | 0 | 0
C/C(=N\NC(=O)c1ccccc1O)C1C(=O)c2ccccc2C1=O | 0 | 0 | 98 | 0 | 0
CCOc1cc(N2CCOCC2)c(OCC)cc1NS(=O)(=O)c1ccc2c(c1)CC(=O)N2 | - | 0 | - | - | 0
O=C(CSCC(=O)N1CCCCC1)Nc1nc(-c2cccs2)cs1 | 0 | 0 | 96.0 | 0 | 0
C(=N\Nc1nc2ccccc2[nH]1)/c1c[nH]c2ccccc12 | 0 | 0 | 99.3 | 0 | 0
COc1ccc(CNC(=O)CN(C(=O)CCC(=O)Nc2nccs2)c2ccc(C)cc2)cc1 | 0 | 0 | - | 0 | 0
O=S(=O)(/N=C(/c1ccccc1)N1CCOCC1)c1ccc(F)cc1F | - | 0 | 0 | - | 0
COC(=O)Cc1csc(Nc2ccccc2)n1 | 0 | 0 | - | 0 | 0
COC(=O)CCC(=O)OC1(C)C(=O)C=C2C=C(C3CC3)N(CCN3CCOCC3)C=C2C1=O (stereo unspecified) | - | 0 | - | 0 | 0
C/C(=N/Nc1ccccc1[N+](=O)[O-])c1ccc([N+](=O)[O-])cc1 | 0 | 0 | 0 | 0 | 0
CCn1cnc2cc(NCc3ccc(C)cc3)ccc21 | 0 | 0 | 87 | 0 | 0

Screening data as filed in PubChem.
